# Results taken from publication PMC4336329 (PLoS ONE, 2015).
# Screen size: about 310,000 compounds; about 14,000 (4.5%) showed an effect of 50% or more. The effect is printed as a negative number. The sample as a whole holds a higher share of strong results than the screen did.
# Biological target: human ether-à-go-go-related gene (hERG) potassium channel (human, UniProt Q12809)
# Test: primary screen, population patch clamp on CHO cells stably expressing hERG; higher = less effect of the substance
# 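Further: peak tail current of the secondary pulse compared with the same well before compound.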
# Sequence of human ether-à-go-go-related gene (hERG) potassium channel (Q12809 whole entry, looked up): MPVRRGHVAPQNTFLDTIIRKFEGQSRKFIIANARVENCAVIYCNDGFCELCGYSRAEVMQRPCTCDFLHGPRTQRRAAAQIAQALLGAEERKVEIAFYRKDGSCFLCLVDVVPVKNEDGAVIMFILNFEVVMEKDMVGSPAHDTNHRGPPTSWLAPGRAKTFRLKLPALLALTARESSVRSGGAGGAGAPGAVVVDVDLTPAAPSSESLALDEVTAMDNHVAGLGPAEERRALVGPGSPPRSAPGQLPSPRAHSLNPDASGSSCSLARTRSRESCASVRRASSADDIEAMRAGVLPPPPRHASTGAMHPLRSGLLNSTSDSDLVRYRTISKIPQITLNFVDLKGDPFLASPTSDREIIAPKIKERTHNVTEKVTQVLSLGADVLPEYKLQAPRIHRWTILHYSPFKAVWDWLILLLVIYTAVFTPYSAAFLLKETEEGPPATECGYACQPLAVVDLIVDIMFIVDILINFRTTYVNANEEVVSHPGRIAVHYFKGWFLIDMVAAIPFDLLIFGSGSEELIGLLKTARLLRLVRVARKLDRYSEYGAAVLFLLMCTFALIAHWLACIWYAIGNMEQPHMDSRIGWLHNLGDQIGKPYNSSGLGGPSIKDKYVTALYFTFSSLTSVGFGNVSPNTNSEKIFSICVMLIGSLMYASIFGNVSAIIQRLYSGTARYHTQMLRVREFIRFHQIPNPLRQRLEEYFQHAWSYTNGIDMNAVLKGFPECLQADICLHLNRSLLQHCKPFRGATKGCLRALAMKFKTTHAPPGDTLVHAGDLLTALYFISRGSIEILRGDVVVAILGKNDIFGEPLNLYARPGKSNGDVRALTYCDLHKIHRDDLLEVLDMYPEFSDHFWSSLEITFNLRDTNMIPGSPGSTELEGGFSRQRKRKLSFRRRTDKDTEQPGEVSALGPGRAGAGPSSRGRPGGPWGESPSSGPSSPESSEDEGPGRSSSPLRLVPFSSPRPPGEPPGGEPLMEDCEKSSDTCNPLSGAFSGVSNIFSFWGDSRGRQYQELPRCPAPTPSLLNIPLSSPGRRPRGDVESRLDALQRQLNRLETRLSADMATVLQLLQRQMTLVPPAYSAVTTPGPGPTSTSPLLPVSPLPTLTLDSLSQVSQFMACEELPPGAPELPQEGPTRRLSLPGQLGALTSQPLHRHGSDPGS
row,Structure (SMILES),"hERG current change (%, negative = inhibition) at 10uM [%]"
1,COc1ccc(C(CNS(=O)(=O)c2ccccc2)N2CCN(C)CC2)cc1 (stereo not drawn),-35.7
2,CCCc1cnc(N2CCN(C(=O)c3c(-c4ccccc4)noc3C)CC2)nc1,-24.5
3,O=[N+]([O-])c1ccc(CNc2cccc(Cl)c2)s1,-28.3
4,Cc1ccc(S(=O)(=O)N2CCC(C(N)=O)CC2)cc1C(=O)NC1CCCCC1,18.9
5,Fc1cccc(F)c1/C=N/NC(=S)Nc1cccnc1,-14.3
6,CCOc1ccc(C(C)=O)cc1CSc1nnc(-c2ccncc2)n1CCOC,-0.498
7,O=C(N/N=C/c1ccc(O)c([N+](=O)[O-])c1)C1CC1(c1ccccc1)c1ccccc1 (stereo not drawn),-50.7
8,CN(C)S(=O)(=O)c1cccc(C(=O)Nc2cc(Cl)cc(Cl)c2)c1,4.25
9,O=C(CSc1nccc(=O)[nH]1)N1N=C2/C(=C/c3ccco3)CCCC2C1c1ccco1 (stereo not drawn),17.4
10,C=C(C)COc1ccc2c(C)c(CCC(=O)NC3CC3)c(=O)oc2c1,-2.92
11,Cc1ccc(/C=N/N2CCN(c3ccccn3)CC2)cc1,2.68
12,CCN1CCCC1CNC(=O)c1cc(N)ccc1OC.O.O=C(O)C(=O)O (stereo not drawn),13.5
13,O=C(CCn1nnc(-c2cccs2)n1)NC1CCCCC1,2.79
14,O=C(CSc1nc2ccccc2c(=O)n1CCCN1CCOCC1)NC12CC3CC(CC(C3)C1)C2,-67.8
15,COc1ccc2c(c1)nc(SCC(=O)C(C)(C)C)n2C,-2.82
16,COc1ccc(NC(=O)C(=O)NCCN2CCN(C(=O)c3ccc(C)cc3)CC2)cc1,-75.4
17,COCn1c(-c2ccccc2)nc2ccccc21,-5.43
18,CN(Cc1ccccc1)C(=O)c1cccc(C(=O)N(C)Cc2ccccc2)c1,-3.07
19,C=CCn1c(SCc2ccccc2)nc2c1c(=O)[nH]c(=O)n2C,-21.6

row,Structure (SMILES),"hERG current change (%, negative = inhibition) at 10uM [%]"
1,N/C(=N\OC(=O)Cc1ccc([N+](=O)[O-])cc1)c1cccc(Br)c1,3.08
2,CC(=O)Nc1ccccc1C(=O)C(=O)Nc1cccc(C(=O)NCc2ccccc2)c1,-32.6
3,O=S(=O)(Nc1ccc(Cc2ccncc2)cc1)c1ccc(Cl)cc1,12.4
4,O=C(NCc1ccco1)c1sc2ccccc2c1Cl,-9.84
5,O=C(Nc1ccccc1)/C(=C/c1ccc([N+](=O)[O-])cc1)NC(=O)c1ccccc1,8.2
6,CCN1C(=O)C(CC(=O)Nc2ccc(OC)cc2)N(Cc2cccnc2)C1=S (stereo not drawn),-2.39
7,COc1ccc(Cl)cc1NC(=O)CCS(=O)(=O)c1ccc(Br)cc1,3.8
8,O=C1CC2(CCCCC2)Oc2ccc(Cl)cc21,1.26
9,COc1ccc(Cc2noc(CN3CCN(Cc4cccc(Cl)c4)CC3)n2)cc1OC,-11.5
10,CN(C)CCNC(=O)c1cc(Sc2ccc(F)cc2)nc2ccccc12,-72.5
11,COc1ccc(OC)c(N2CC(O)(c3cccs3)[N+]3=C2SCCC3)c1.[Br-] (stereo not drawn),-50.5
12,COc1ccccc1-c1nnc(SCC(=O)NC2CCCCC2)o1,-27.4
13,C=CCN(c1ccccc1)S(=O)(=O)c1cccc(C(=O)NC2CCC(O)CC2)c1 (stereo not drawn),-7.48
14,O=C(NCCCN1CCCC1)c1ccc(CS(=O)(=O)c2ccc(Cl)cc2)o1,-6.15
15,COCCn1c(CN2CCN(C(=O)c3ccco3)CC2)nc2c1c(=O)n(C)c(=O)n2C,-9.04
16,Cc1ccc(-n2ncc3c(NCCCN4CCOCC4)ncnc32)c(C)c1,-10.3
17,CC(=O)n1cc([C@@H]2C=C(C(=O)N3CCN(Cc4ccc5c(c4)OCO5)CC3)O[C@H](OCCCCO)C2)c2ccccc21,-50.2
18,CCn1c(COc2ccc(C)cc2)nnc1SCc1ccc(C#N)cc1,-59.6
19,Cc1cc([N+](=O)[O-])nn1CCCC(=O)N1CCN(c2ccc(F)cc2)CC1,-53.2

row,Structure (SMILES),"hERG current change (%, negative = inhibition) at 10uM [%]"
1,COc1ccc(OC)c(NC(=O)c2cc3ccccc3cc2OC)c1,2.44
2,COc1ccc(N2CCN(CCCNC(=O)c3ccc(CS(=O)(=O)c4ccc(OC)cc4)o3)CC2)cc1,-68.9
3,COCCCNCCOc1ccc(C(C)(C)c2ccccc2)cc1.O=C(O)C(=O)O,-54.5
4,Cc1ccc(CN2CC(C(=O)N3CC(C)CC(C)C3)CC2=O)cc1 (stereo not drawn),-6.13
5,C/C(=N/NC(=O)CNC(=O)C1COc2ccccc2O1)c1ccc2c(c1)OCCO2 (stereo not drawn),-1.69
6,O=C(COC(=O)c1ccc(Br)o1)NCc1cccs1,-4.11
7,O=C(COc1ccccc1)NNc1nc2c(F)cc(F)cc2s1,-62.6
8,COc1cc(/C=N/NC(=O)c2cc(-c3ccccc3)nc3ccccc23)ccc1O,6.54
9,C[C@]12C[C@H](O)[C@H]3[C@@H](CCC4=CC(=O)CC[C@@]43C)[C@@H]1CC[C@@H]2C(=O)CO,0.529
10,CCOc1ccc(NC(=O)N2CCCC2C(=O)NCC2CCCO2)cc1 (stereo not drawn),18.5
11,CCc1nc2ccc(C(=O)N3CCN(c4ccc(Cl)cc4)CC3)cc2nc1CC,-6.46
12,Cc1ccc(Cn2nnnc2CN2CCC(O)(c3ccc(F)cc3)CC2)cc1,-7.64
13,O=C(N1CCCCCC1)n1c(Cc2ccccc2)nc2ccccc21,-30.5
14,Cc1onc(-c2ccccc2)c1C(=O)c1ccccc1,3.87
15,COc1ccccc1C(CNC(=O)c1ccco1)N1CCCC1 (stereo not drawn),1.23
16,NC(=O)CCCSc1nc2ccccc2[nH]1,13.3
17,COC(=O)CN1C(=O)[C@H]2[C@@H](c3ccc(C)o3)N3C(=O)CN(Cc4ccccn4)C(=O)[C@@]3(Cc3ccccc3)[C@H]2C1=O,21.5
18,COc1cccc(/C=C/C2=CC(C)(C)NC(=S)N2)c1,16
19,COCCNCCCCSc1ccc(Cl)cc1,-50.8
